From PubChem
Most compounds without a hit are left out; they make up all but 2.2% or so of the library.
aSyn UTR inh: MLPCN primary screen, SNCA 5' untranslated region; inhibition, % (tested at 7.5 µM); hit rate 0.82% among 300,000; AID 1813; alpha-synuclein 5'UTR reporter, inhibitor activity; in the data active means inhibition above about 60%;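 further: H4 neuroglioblastoma cells stably carrying SNCA 5'UTR luciferase fusion; 0% = DMSO wells and 100% = positive control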
APP 5UTR inh: APP translation inhibition. SH-SY5Y APP 5'UTR-luciferase reporter, luminescence. inhibition, % at 2 µM. hit rate 0.82% among 190,000;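 active means inhibition above a set limit, derived from the sample mean plus 3 SD, cut at about 45% in these data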
Ba/F3 V617F tox: lowers viability of Ba/F3 cells expressing EpoR and JAK2V617F. ATP luminescence. hit rate 1.1% among 220,000. AID 1446. inhibition, % at 5.6 µM;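 active means inhibition above the campaign mean plus 3 SD over all tested compounds, cut at about 24% in these data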;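 further: cytokine-independent growth of Ba/F3 cells driven by EpoR plus mutant JAK2; 0% = DMSO-treated cells and 100% = JAK inhibitor I control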
IEC-6 cytotox: IEC-6 cytotoxicity, counter-screen for KLF5 inhibitors; hit rate 0.78% among 290,000; inhibition, % at 5 µM; luminescence viability; in the data active means inhibition above about 22%;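 further: 0% = plate median of test compound wells and 100% = cytotoxic reference compound wells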
BaF3 tox: reduces parental Ba/F3 cell viability, JAK2V617F counter-screen; CellTiter-Glo ATP luminescence; inhibition, % at 5.6 µM; hit rate 1.1% among 220,000;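 active means inhibition above a per-campaign cutoff, the mean inhibition of all tested compounds plus 3 SD, cut at about 27% in these data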;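 further: 0% = DMSO wells and 100% = JAK Inhibitor I control wells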
KLF5 inhibitor: inhibitors of KLF5 expression. hit rate 0.23% among 290,000. inhibition, % at 5 µM. DLD-1 KLF5 promoter-luciferase reporter, luminescence;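 active means inhibition above a per-plate limit of that plate's mean compound inhibition plus 3 SD, cut at about 60% in these data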;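 further: 0% = DMSO wells and 100% = LY294002 at 200 µM; higher means less KLF5 promoter-driven luciferase light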
Active calls of the source: *; . = no result shown.

SMILES | aSyn UTR inh | APP 5UTR inh | Ba/F3 V617F tox | IEC-6 cytotox | BaF3 tox | KLF5 inhibitor
CN1CCN(CCCNC(=O)c2ccc(/C=C3\Oc4ccccc4N(Cc4ccccc4F)C3=O)cc2)CC1 | -4 | . | . | 5 | . | -13
Cc1ccc(NS(=O)(=O)c2ccc3c(c2)n(C)c(=O)n3C)c(C)c1 | 3 | . | . | 1 | . | -5
COc1ccc(NS(=O)(=O)c2ccc(N3CCOCC3)c(NC(=O)C(C)C)c2)cc1 | -18 | -25 | 40* | 11 | 58* | 8
Cc1ccc(C(=O)C[n+]2cccc3cc(C)ccc32)cc1 | 1 | 10 | 5 | 2 | 70* | -11
O=C(N/N=C/c1cccc2ccccc12)c1n[nH]c2c1CCCC2 | -22 | 74* | -2 | 2 | 9 | -18
Cc1nc2sc(-c3ccccc3)cc2c(=O)n1N | 75* | . | 4 | 7 | 4 | 6
Cc1cc(C[n+]2ncsc2N)c2ncccc2c1 | -15 | . | -1 | 0 | -5 | -1
CC1(C)CC(=O)C(N=Nc2cc(Cl)c(Cl)c(Cl)c2)=C(O)C1 | -9 | 6 | -4 | -8 | -1 | -11
CN(C)c1ccc(/C=N/N2CCN(c3ccccn3)CC2)cc1 | -126 | . | 35* | 2 | 57* | -42
O=C(COc1coc(CN2CCN(Cc3ccccc3)CC2)cc1=O)Nc1ccccc1 | 6 | . | . | . | . | .
COc1cc(Br)c(CCNC(=O)c2ccco2)cc1OC | 3 | 0 | 3 | -1 | 7 | -22
Cc1cccc2cc(C#N)c(SCC#N)nc12 | 85* | -10 | 0 | 0 | 3 | -8
CC1=Nc2cc(C(=O)NCCCN3CCN(C)CC3)ccc2Sc2ccc(C)cc21 | 0 | . | . | -3 | . | -35
C[C@@H](C(=O)Nc1nc(-c2ccccn2)cs1)N1C(=O)C2CCCCC2C1=O (some centres not stated) | 9 | . | -3 | -1 | 0 | -41
C[C@H]1O[C@H](O[C@H]2[C@H](O)[C@@H](O)[C@@H](O[C@H]3[C@H](O)[C@@H](O)C(O)O[C@@H]3CO)O[C@@H]2CO)[C@H](O)[C@@H](O)[C@@H]1N[C@H]1C=C(CO)[C@@H](O)[C@H](O)[C@H]1O (some centres not stated) | -9 | . | 24* | 34* | -7 | 10
CC(C)(C)C(=O)Nc1ccc(N=Nc2ccccc2)cc1 | 79* | -114 | 4 | -1 | 6 | -9
COc1ccc(CNC(=O)CN(CCC(C)C)S(=O)(=O)c2ccc3c(c2)OCCO3)cc1 | 8 | 0 | -3 | 2 | 10 | -12
CC1CCc2c(sc(NC(=O)CSc3ncn[nH]3)c2C#N)C1 (configuration not stated) | 91* | . | -2 | 7 | 7 | 39
O=C(N/N=C/c1ccco1)C1CC1c1ccccc1 (configuration not stated) | -2 | 2 | 3 | 5 | 8 | 22
O=C(Nc1nnc(SCc2ccc(F)cc2)s1)c1ccccn1 | 63* | 44 | 3 | 78* | 14 | 4
Cc1cnc(NC(=O)CSc2ccc(Cl)cc2)s1 | -11 | -13 | -2 | 3 | -1 | -15
CCCCn1c(/C=N/Nc2nc3ccccc3[nH]2)nc2ccccc21 | -433 | 88* | 1 | 4 | 3 | -4
COc1cccc(-c2csc(N3CCN(C(=S)Nc4ccc(Cl)cc4)CC3)n2)c1 | -32 | 2 | 38* | 6 | 38* | -10
COCCn1c(SCC(=O)Nc2ccccc2OC)nnc1-c1ccco1 | 5 | . | . | -6 | . | 6
C=C1C(=O)[C@@]23[C@H](O)C[C@@H]4C(C)(C)CC[C@H](O)[C@]4(C)[C@@H]2C[C@H](O)[C@@H]1[C@H]3O | -6 | 33 | 62* | -4 | 73* | -21
SMILES | aSyn UTR inh | APP 5UTR inh | Ba/F3 V617F tox | IEC-6 cytotox | BaF3 tox | KLF5 inhibitor
CCN(CC)C(=N)/C(C#N)=N/Nc1ccccc1 | -81 | . | -2 | -5 | 0 | -40
CCN(CC)CCNC(=O)C(=O)NCC1OCCN1S(=O)(=O)c1cccs1 (configuration not stated) | 35 | . | . | 0 | . | -15
O=C(NCc1cccnc1)c1cc(S(=O)(=O)N2CCCCC2)ccc1Cl | -17 | -4 | -4 | 0 | 2 | -33
CCOc1ccccc1NC(=O)CSc1nc2[nH]ncc2c(=O)[nH]1 | -3 | . | . | . | . | .
c1ccc(CN2CCC(Nc3ncnc4sccc34)CC2)cc1 | -10 | 0 | 0 | 4 | 5 | -10
CCN1CCN(CCCN(Cc2ccco2)C(=S)Nc2cc(Cl)ccc2C)CC1 | 16 | -6 | 63* | 3 | 69* | -26
CCOC(=O)N1CCN(S(=O)(=O)c2ccc(C(=O)NNc3nc4c(C)cccc4s3)cc2)CC1 | 50 | -28 | -5 | -5 | 1 | 2
O=C(c1nn2c(C(F)(F)F)cc(-c3ccco3)nc2c1Br)N1CCCc2ccccc21 | 93* | 1 | -1 | -1 | 0 | -3
O=C(CCC1CCCC1)Nc1cc(C(F)(F)F)ccc1N1CCOCC1 | 9 | . | . | . | . | .
Nc1c(C(=O)c2ccccc2)sc2snc(SCC(=O)c3ccccc3)c12 | -37 | -38 | -4 | 4 | 95* | -30
COc1ccc(C(=S)N2CCN(c3cccc(Cl)c3)CC2)c(OC)c1 | 43 | 84* | 71* | 54* | 41* | 40
CCOC(=O)c1sc2nc(CSc3ccccc3)nc(N3CCC(C(N)=O)CC3)c2c1C | 18 | -10 | 2 | 3 | 5 | -6
NC(=O)N/N=C\c1cc(Br)ccc1O | 17 | -3 | -4 | 2 | 3 | -3
COc1ccc(-c2nc(NC(=O)CCNC(=O)c3ccco3)sc2C)cc1 | 6 | 12 | -1 | -2 | 28* | -15
CCCC1=[N+](CC)CCn2c(C)ccc21 | 13 | -17 | 61* | -4 | 64* | -55
COc1ccc(CCNC(=O)C(=O)NCC2OCCN2C(=O)c2ccc(Cl)cc2)cc1 (configuration not stated) | 30 | . | . | -2 | . | -17
Cc1ccc(C(=O)c2cc([N+](=O)[O-])ccc2N2CCOCC2)cc1C | 17 | 93* | 85* | 6 | 76* | 6
O=C(N/N=C/c1cc(Cl)ccc1O)c1ccc(Br)cc1 | . | 56* | 2 | 11 | 7 | 19
CC[n+]1c(/C=C2\C=C(C)CC(C)(C)C2)sc2ccccc21 | -47 | 11 | 56* | -1 | 60* | -36
O=c1c2ccccc2sc2ccc(C#CC3(O)CCCCC3)cc12 | 104* | . | . | . | . | .
O=C(O)c1cccc(NC(=S)NC(=O)c2ccncc2)c1 | -7 | 60* | 3 | 2 | 2 | -11
CC1(C)Cc2c(sc(NC(=O)COc3cccc4ccccc34)c2C#N)C(C)(C)N1 | 72* | . | -6 | -1 | -4 | -2
Cc1cccc2c(C(=O)N3CCCCC3)cc(-c3ccccc3)nc12 | 11 | . | . | -3 | . | -23
CCc1ccc(N(CC(=O)N2CCCCCC2)S(C)(=O)=O)cc1 | 6 | . | . | 1 | . | -18
COCCCN=C1NN=C(c2cc(C)n(Cc3ccccc3Cl)c2C)CS1 | 23 | 76* | -2 | 7 | 4 | -14
Cc1ccc2c(c1)CCCN2C(=O)c1ccc2c(c1)OCO2 | -18 | -11 | 29* | 2 | 30* | -41
